Assay outcomes from PubChem.
rCAG binder: r(CAG) repeat RNA binding; inhibition, % at 3 µM; hit rate 1.3% among 370,000; AID 651821; TO-PRO-1 dye displacement fluorescence;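 active = inhibition above the plate cutoff, the mean of all test compounds on that plate plus 3 SD, cut at about 35% in these data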;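 note: higher means more dye released from RNA so lower well fluorescence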
MsrA act: activators of bovine methionine sulfoxide reductase A | hit rate 0.3% among 360,000 | purified bovine MsrA, absorbance read-out | activation, % at 10.6 µM; in the data active = activation above about 7.5%
MsrA inh: inhibitors of bovine MsrA | purified bovine MsrA, absorbance read-out | inhibition, % at 15.5 µM | hit rate 0.75% among 360,000 | AID 651718; in the data active = inhibition above about 4.5%
NadD block: NadD (S. aureus) enzyme inhibition; purified NadD enzyme, colorimetric absorbance read-out; inhibition, % at 20 µM; hit rate 0.78% among 360,000; AID 602399; in the data active = inhibition above about 26%
rCAG bind conf: r(CAG) RNA repeat binding, confirmation | shares compounds with rCAG binder | TO-PRO-1 dye displacement fluorescence | inhibition, % at 3 µM | hit rate 70% among 4,300;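 active = inhibition above a per-plate cutoff, the mean inhibition of sample wells plus 3 SD, cut at about 35% in these data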;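 note: loss of TO-PRO-1 fluorescence as compound displaces dye from 1x1 AA loop RNA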
DNA CAG counter: disrupts DNA CAG TO-PRO-1 complex, flagging rCAG hits; shares compounds with rCAG binder; d(CAG) DNA oligo TO-PRO-1 dye displacement, fluorescence; inhibition, % at 3 µM; hit rate 94% among 4,300; AID 652068;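 active = inhibition above its plate's cutoff, the mean test-well inhibition plus 3 SD, cut at about 4.8% in these data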;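 note: hits displace the dye from DNA and so lower well fluorescence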
DNA CAG DR: DNA CAG dye complex inhibition, dose response counter-screen; shares compounds with rCAG binder; DNA CAG/GTC duplex TO-PRO-1 dye displacement fluorescence; hit rate 20% among 250; IC50, µM; in the data active = IC50 below about 10 µM
Hits are given with their value. Shown are actives, neighbours in structure and some others; about 2.7% of the full set was active somewhere.

How did O=C(O)CCN1C(=O)/C(=C\c2cccc(Oc3ccccc3)c2)SC1=S do in these assays?
rCAG binder: 62; MsrA act: inactive; MsrA inh: inactive; NadD block: inactive; rCAG bind conf: 78; DNA CAG counter: 35

What do the screens show for `COc1ccc(CN(C)S(=O)(=O)c2nnc(NC(=O)c3cccc(F)c3)s2)cc1OC`?
rCAG binder: 57; MsrA act: inactive; MsrA inh: inactive; NadD block: inactive; rCAG bind conf: 60; DNA CAG counter: 24

How did COc1ccc(/C=N/NC(=O)c2ccc(O)cc2O)cc1CSc1ccccn1 do in these assays?
rCAG binder: 36; MsrA act: inactive; MsrA inh: inactive; NadD block: inactive; rCAG bind conf: inactive; DNA CAG counter: 12

Results for Cc1cc(Br)cn2c(Cc3ccccc3C(F)(F)F)c(-c3ccc(F)cc3)nc12 ?
rCAG binder: 55; MsrA inh: inactive; rCAG bind conf: 43; DNA CAG counter: 11; DNA CAG DR: inactive

How did NC(C(=O)O)C1ON=C(Cl)C1O (stereo unspecified) do in these assays?
rCAG binder: 40.8; MsrA act: inactive; MsrA inh: inactive; NadD block: inactive; rCAG bind conf: inactive; DNA CAG counter: inactive

How did CC(C)NC(=O)Nc1ccc2c(c1)C(=O)N([C@H](C)CO)C[C@H](C)[C@@H](CN(C)S(=O)(=O)c1ccccc1)O2 do in these assays?
rCAG binder: inactive; MsrA act: inactive; MsrA inh: inactive; NadD block: inactive

What do the screens show for `O=C(/C=C/c1ccc(O)c([N+](=O)[O-])c1)c1ccc2ccccc2c1`?
rCAG binder: 42.3; MsrA act: inactive; MsrA inh: inactive; NadD block: inactive; rCAG bind conf: 77.9; DNA CAG counter: 39.2

Results for COc1cc(S(=O)(=O)N2CCOCC2)cc(C(=O)OCC(=O)NCc2ccco2)c1OC ?
rCAG binder: inactive; MsrA act: inactive; MsrA inh: inactive; NadD block: inactive

What do the screens show for `Cc1ccc(O)c(-c2cc(C(=O)Nc3ccc(S(=O)(=O)Nc4nccc(C)n4)cc3)[nH]n2)c1`?
rCAG binder: 58.9; MsrA act: inactive; MsrA inh: inactive; NadD block: inactive; rCAG bind conf: 48.5; DNA CAG counter: 17.4

What do the screens show for `COc1ccc(Cc2c(-c3ccco3)nc3c(C)cc(Br)cn23)c(C)c1`?
rCAG binder: inactive; MsrA act: inactive; MsrA inh: inactive; NadD block: inactive

What do the screens show for `C=CCNC(=S)Nc1sc2c(c1C#N)CCCC2`?
rCAG binder: inactive; MsrA act: inactive; MsrA inh: inactive; NadD block: inactive

What do the screens show for `CC1CCc2c(sc3nc(CN4CCOCC4)nc(NS(=O)(=O)c4cccc([N+](=O)[O-])c4)c23)C1` (stereo unspecified)?
rCAG binder: 62.1; MsrA act: inactive; MsrA inh: inactive; NadD block: inactive; rCAG bind conf: 70.8; DNA CAG counter: 27.7; DNA CAG DR: inactive

Results for O=C(OCC(=O)N1CCCc2ccccc21)c1cc(S(=O)(=O)N2CCOCC2)ccc1O ?
rCAG binder: inactive; MsrA act: inactive; MsrA inh: inactive; NadD block: inactive

Results for COc1ccc(C=Nn2c(-c3n[nH]c4c3CCC4)n[nH]c2=S)cc1OCc1ccccc1 ?
rCAG binder: 49; rCAG bind conf: 45; DNA CAG counter: 17

Results for CC1(C(=O)NS(=O)(=O)c2ccccc2Cl)CCN1C(=O)CC(c1ccccc1)c1ccccc1 (stereo unspecified) ?
rCAG binder: 50.1; MsrA act: inactive; MsrA inh: inactive; NadD block: inactive; rCAG bind conf: 44.7; DNA CAG counter: 9.2

What do the screens show for `CCOc1cc(/C=N/N=C2/NC(=O)C(CC(=O)O)S2)ccc1OCc1ccc(Cl)cc1Cl` (stereo unspecified)?
MsrA act: inactive; NadD block: inactive

Results for CCc1c(O)nc(SCC(=O)Nc2ccc(OC)cc2)n(C2CCCCC2)c1=O ?
rCAG binder: inactive; MsrA act: inactive; MsrA inh: inactive; NadD block: inactive

Results for O=C(Nc1nc(-c2ccco2)c(-c2ccco2)s1)c1cnccn1 ?
rCAG binder: 44.2; MsrA inh: inactive; rCAG bind conf: inactive; DNA CAG counter: 13.3

Results for O=c1ccn([C@@H]2O[C@H](CNCc3c(OCc4ccccc4F)ccc4ccccc34)[C@@H](O)[C@H]2O)c(=O)[nH]1 ?
rCAG binder: inactive; MsrA act: inactive; MsrA inh: inactive; NadD block: inactive

Results for O=C(c1ccc(NS(=O)(=O)c2cccs2)cc1)N1CCOCC1 ?
rCAG binder: inactive; MsrA act: inactive; MsrA inh: inactive; NadD block: inactive

How did COC(=O)CSc1nc2nc(-c3cccs3)cc(C(F)(F)F)c2c(=O)[nH]1 do in these assays?
rCAG binder: inactive; MsrA act: inactive; MsrA inh: inactive; NadD block: inactive

How did CCC(C(=O)Nc1ccc(C(=O)Nc2ccccc2C(=O)O)cc1)c1ccccc1 (stereo unspecified) do in these assays?
rCAG binder: 75; MsrA act: inactive; MsrA inh: inactive; NadD block: inactive; rCAG bind conf: 67; DNA CAG counter: 27

Results for CS(=O)(=O)NNC(=O)c1cc2cc3ccccc3nc2s1 ?
rCAG binder: inactive; MsrA act: inactive; MsrA inh: inactive; NadD block: inactive

How did NNC(=O)c1cc2ccccc2cc1NS(=O)(=O)c1ccccc1 do in these assays?
rCAG binder: 53.9; MsrA act: inactive; MsrA inh: inactive; NadD block: inactive; rCAG bind conf: inactive; DNA CAG counter: 5.0

Results for CCc1nnc(NS(=O)(=O)c2ccc(NC(=O)c3cc(Cl)ccc3OC)cc2)s1 ?
rCAG binder: 75; MsrA act: inactive; MsrA inh: inactive; NadD block: inactive; rCAG bind conf: 71; DNA CAG counter: 33; DNA CAG DR: inactive

What do the screens show for `COc1cc(OC)cc(-c2nc3ccccc3s2)c1`?
rCAG binder: inactive; MsrA act: inactive; MsrA inh: inactive; NadD block: inactive

Results for Fc1ccc(-c2n[nH]c(=S)n2N=Cc2ccc(OCc3ccccc3)cc2)cc1 ?
rCAG binder: 67; rCAG bind conf: 47; DNA CAG counter: 17

How did COc1cccc(/C=C2\SC(=S)NC2=O)c1OS(=O)(=O)c1ccc(NC(C)=O)cc1 do in these assays?
rCAG binder: 69.1; MsrA act: inactive; MsrA inh: inactive; NadD block: inactive; rCAG bind conf: inactive; DNA CAG counter: 9.3

What do the screens show for `Cc1cc(=O)[nH]c(SCC(=O)Nc2ccc(F)cc2)c1C#N`?
rCAG binder: inactive; MsrA act: inactive; MsrA inh: inactive; NadD block: inactive

Results for Cc1cc(C(=O)Nc2cccc3ccccc23)c(C)o1 ?
rCAG binder: inactive; MsrA act: inactive; MsrA inh: inactive; NadD block: inactive

How did COc1ccc(/C=C2\SC(=S)NC2=O)cc1OS(=O)(=O)c1ccc(NC(C)=O)cc1 do in these assays?
rCAG binder: 87.8; MsrA act: inactive; MsrA inh: inactive; NadD block: inactive; rCAG bind conf: 77.9; DNA CAG counter: 35.4
